The campaign covered roughly 310,000 compounds. About 17,000 (5.5%) were called active. Roughly 11% stayed inconclusive and do not appear here. The full list was thinned out, with actives kept by preference. Values without a mark were called inactive. The call rests on the fitted dose curve; in most records, active means well fitted inhibition curve with a large enough effect; inconclusive means small, poorly fitted or top-dose-only effect, or effect the other way; inactive means no such curve, though single readings can be large or run the other way.
biological target: Nuclear receptor ROR-gamma (Mus musculus) (UniProt P51450); assay: qHTS for inhibitors of ROR gamma transcriptional activity; conditions: Drosophila S2 Gal4-RORgamma UAS-luciferase reporter, 20 h; series mostly up to 53.6 µM; activity change, negative = inhibition: at the top concentration; further: nearly all actives have a fitted effect of over 60% in size
Sequence (P51450 whole entry, looked up, the tested form may be a part): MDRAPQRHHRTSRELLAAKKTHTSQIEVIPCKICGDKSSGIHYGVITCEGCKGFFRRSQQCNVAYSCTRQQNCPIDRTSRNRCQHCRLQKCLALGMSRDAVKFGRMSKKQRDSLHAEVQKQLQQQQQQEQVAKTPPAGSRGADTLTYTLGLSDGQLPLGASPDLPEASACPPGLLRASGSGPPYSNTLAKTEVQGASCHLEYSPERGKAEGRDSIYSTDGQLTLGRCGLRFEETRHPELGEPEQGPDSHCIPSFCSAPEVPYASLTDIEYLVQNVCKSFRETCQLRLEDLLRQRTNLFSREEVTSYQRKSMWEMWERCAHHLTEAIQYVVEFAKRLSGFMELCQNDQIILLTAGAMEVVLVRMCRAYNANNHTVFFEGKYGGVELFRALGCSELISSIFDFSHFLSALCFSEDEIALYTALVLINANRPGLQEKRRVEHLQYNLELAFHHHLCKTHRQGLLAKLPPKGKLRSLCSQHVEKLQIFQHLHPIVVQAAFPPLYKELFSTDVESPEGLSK
Summary of the method: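 Schneider cells (Drosophila), stable Gal4 DBD–ROR gamma + UAS-luc; 1 hr cmpd preincubation; Cu2+ induction 700 uM final; 20 hr ambient; luminescence.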
On the % scale 0 is the no-effect control and ±100 the full control effect; potency means the concentration at half of the fitted maximal effect.

Q: `Cc1cccc(C(=O)O)c1` was tested. Which “activity change, negative = inhibition” value did it give?
A: -7.78%

Q: For `Cn1c(Nc2cccc(Cl)c2)nc2ccccc21`, which activity change, negative = inhibition is on record?
A: -6.74% [at 1.91 µM]

Q: How did the “activity change, negative = inhibition” value turn out when `Cc1nc2ccccc2n1CC(=O)N/N=C/c1cccnc1` was run?
A: -11%

Q: With `O=C(CN1C(=O)COc2ccc(Cl)cc21)N1CCOCC1` as the molecule, how does the “activity change, negative = inhibition” value read?
A: -30.2%

Q: Which Potency does the source give for `COc1cccc(NC(=S)N(CCc2c(C)[nH]c3ccccc23)Cc2ccco2)c1` here?
A: 11.2 µM (active)

Q: With `O=C(NCCN1CCOCC1)c1ccc2c(c1)ncn2C1CCCC1` as the molecule, how does the “activity change, negative = inhibition” value read?
A: 6.51%

Q: Which Potency does the source give for `CC(C)CNC(=S)NC(=O)c1ccc(Cl)cc1` here?
A: 3.98 µM (active)

Q: With `Cc1cc2ccccn2c1C(=O)c1cccc(F)c1` as the molecule, how does the “activity change, negative = inhibition” value read?
A: 12.6%

Q: How did the “activity change, negative = inhibition” value turn out when `COc1ccc(C(=O)N2CCCC(C(=O)c3ccccc3OC)C2)cc1OC` (stereo not drawn) was run?
A: 15.3%

Q: With `Cc1ccc(C)c(NC(=O)c2cc(-c3cc(C)cc(C)c3O)n[nH]2)c1` as the molecule, how does the “activity change, negative = inhibition” value read?
A: 9.87%

Q: Which Potency does the source give for `Cc1ccc2nc(-c3ccc(NC(=O)c4cccnc4)cc3)oc2c1` here?
A: 20 µM (active)

Q: For `CC1=NN(C(N)=S)C(=O)C1N=Nc1cc(Cl)ccc1Cl` (stereo not drawn), which Potency is on record?
A: 1.41 µM (active)

Q: For `COc1ccc(C(=O)Nc2ccc(CN3CCOCC3)cc2)cc1`, which “activity change, negative = inhibition” value is on record?
A: 20.3%

Q: How did the “activity change, negative = inhibition” value turn out when `CCc1ccc(OCC2c3cc(OC)c(OC)cc3CCN2C(C)=O)cc1` (stereo not drawn) was run?
A: -7.5%

Q: `CCN1/C(=C/C(=S)Nc2ccccc2)Sc2ccccc21` was tested. Which Potency did it give?
A: 3.16 µM (active)

Q: For `Cc1ccccc1CN1CCC(C(=O)Nc2ccc(Oc3cccnc3)cc2)CC1`, which “activity change, negative = inhibition” value is on record?
A: 5.98%

Q: Which “activity change, negative = inhibition” value does the source give for `COc1ccccc1OCCNC(=O)CCNC(=O)c1ccccc1Cl` here?
A: 5.78%

Q: With `Cc1ccc(C)c2[nH]c(=O)c(CCNC(=O)c3cccs3)cc12` as the molecule, how does the “activity change, negative = inhibition” value read?
A: -1.69%

Q: `Cc1ccc2cc3cc(C(=O)N4CCCCCC4)oc3nc2c1` was tested. Which Potency did it give?
A: 10 µM (active)

Q: Which Potency does the source give for `O=C(CN1CCCC1)Nc1sc2c(c1C(=O)Nc1ccccc1)CCCC2` here?
A: 5.01 µM (active)

Q: Which “activity change, negative = inhibition” value does the source give for `S=C1SCN(CCN2CCOCC2)CN1Cc1ccccc1` here?
A: -38.9%

Q: For `Cc1cc(C)c2nc(NC(=O)C3CCCO3)sc2c1` (stereo not drawn), which “activity change, negative = inhibition” value is on record?
A: -2.7%

Q: `CC(=O)NC(=O)c1ccccc1O` was tested. Which “activity change, negative = inhibition” value did it give?
A: -0.919%

Q: `O=C(N/N=C\C1CC=CCC1)c1ccc(Br)o1` (stereo not drawn) was tested. Which “activity change, negative = inhibition” value did it give?
A: -8.11%

Q: How did the “activity change, negative = inhibition” value turn out when `O=C(O)c1ccccc1-c1ccccc1C(=O)Nc1ccccc1Br` was run?
A: -14.5%

Q: How did the “activity change, negative = inhibition” value turn out when `O=C(c1cc2ccccc2o1)N1CCN(c2cccc(C(F)(F)F)c2)CC1` was run?
A: 33.7%

Q: `Cn1c(C(=O)NCCc2ccsc2)cc2c(=O)n(C)c3ccccc3c21` was tested. Which “activity change, negative = inhibition” value did it give?
A: 27%

Q: How did the “activity change, negative = inhibition” value turn out when `CN(C)C(=O)c1cc(Br)ccc1Cl` was run?
A: 5.62%

Q: For `O=c1[nH]c(=S)[nH]c2[nH]c(=S)[nH]c12`, which “activity change, negative = inhibition” value is on record?
A: 8.76%

Q: With `O=C(Nc1ccc2c(c1)OCCO2)c1cnccn1` as the molecule, how does the “activity change, negative = inhibition” value read?
A: -26.5%

Q: With `CCOC(=O)N1CCN(S(=O)(=O)N2CCCC(C(=O)NCCCN3CCC(C)CC3)C2)CC1` (stereo not drawn) as the molecule, how does the “activity change, negative = inhibition” value read?
A: -6.51%

Q: Which “activity change, negative = inhibition” value does the source give for `CCN(CC)S(=O)(=O)c1ccc(N2CC(C(=O)NCc3cccnc3)CC2=O)cc1` (stereo not drawn) here?
A: 28.3%

Q: `CC(=O)Nc1ccc(S(=O)(=O)N2CCC(C(=O)NC3CC3)CC2)cc1` was tested. Which “activity change, negative = inhibition” value did it give?
A: -24.5%

Q: With `CC(=O)c1c(O)cc2n(c1=O)-c1ccc(Cl)cc1C2(C)C` as the molecule, how does the Potency read?
A: 10 µM (active)

Q: How did the “activity change, negative = inhibition” value turn out when `COCCNC(=O)CSc1nc2sccc2c(=O)n1-c1ccccc1` was run?
A: 35.1%

Q: For `CC1CCN(Cc2nc(-c3ccc(Cl)cc3)no2)CC1`, which “activity change, negative = inhibition” value is on record?
A: -0.501%

Q: With `Cc1ccc(NC(=O)c2c(NC(=O)CCC(=O)O)sc3c2CCCCC3)cc1` as the molecule, how does the “activity change, negative = inhibition” value read?
A: -28.7%

Q: `COc1ccc(C2/C(=C(/O)c3ccccc3)C(=O)C(=O)N2C)c(OC)c1` (stereo not drawn) was tested. Which “activity change, negative = inhibition” value did it give?
A: -11.9%

Q: For `Cc1cc(C(=O)N/N=C/c2cc([N+](=O)[O-])cc(C)c2O)n[nH]1`, which Potency is on record?
A: 10 µM (active)

Q: For `COc1ccc(OC)c(C(C)NC(=S)Nc2ccc(S(=O)(=O)Nc3ncccn3)cc2)c1` (stereo not drawn), which “activity change, negative = inhibition” value is on record?
A: -20%

Q: For `CCc1c(C)c2ccc(OC3CCCCC3=O)cc2oc1=O` (stereo not drawn), which “activity change, negative = inhibition” value is on record?
A: 9.01%

Q: For `O=C(c1ccc(CS(=O)(=O)c2ccccc2)o1)N1CCN(c2ccccc2)CC1`, which “activity change, negative = inhibition” value is on record?
A: 18.4%

Q: Which Potency does the source give for `CC(C)CC(=O)NC(=S)NCc1ccccc1` here?
A: 5.01 µM (active)

Q: Which “activity change, negative = inhibition” value does the source give for `CC(C)NC(=O)N1CCN(c2ccncc2S(=O)(=O)N2CCCCC2)CC1` here?
A: 8.85%

Q: For `Nc1nnnn1/N=C/c1cccc(Br)c1`, which “activity change, negative = inhibition” value is on record?
A: 6.51%

Q: `Cc1cc(C)c(OCC(=O)N(Cc2cccs2)C2CCS(=O)(=O)C2)c(C)c1` (stereo not drawn) was tested. Which “activity change, negative = inhibition” value did it give?
A: 4.49%

Q: Which “activity change, negative = inhibition” value does the source give for `COc1ccccc1NC(=O)C1=C(C)Nc2ncnn2C1c1ccc(C)o1` (stereo not drawn) here?
A: -5.98%

Q: With `CCn1nc(C)c(CNC(=O)C2CCC(=O)N(Cc3cccc(F)c3)C2)c1C` (stereo not drawn) as the molecule, how does the “activity change, negative = inhibition” value read?
A: 2.01%

Q: With `Cc1ccccc1OCC(=O)Nc1nnc(S(=O)(=O)N2CCCC2)s1` as the molecule, how does the “activity change, negative = inhibition” value read?
A: 14.6%

Q: `Cc1ccc(NC(=O)CSc2nnc(CNC(=O)c3ccccc3F)o2)cc1Cl` was tested. Which “activity change, negative = inhibition” value did it give?
A: 14.9%

Q: With `C/C(Cc1ccccc1)=N\NC(=O)CNC(=O)c1ccc2c(c1)OCCO2` as the molecule, how does the “activity change, negative = inhibition” value read?
A: 4.11%

Q: `CC1(C)CCCC2=C1CC1C(=O)N(c3ccccc3)C(=O)C1C2` (stereo not drawn) was tested. Which “activity change, negative = inhibition” value did it give?
A: -12.1%

Q: Which “activity change, negative = inhibition” value does the source give for `Cc1ccnc(SCC(N)=O)n1` here?
A: 9.61%

— PubChem BioAssay AID2551 (National Center for Advancing Translational Sciences (NCATS), 2010)
